Assay outcomes deposited in PubChem BioAssay by National Center for Advancing Translational Sciences (NCATS).
An excerpt weighted towards active compounds, which were near 2.8% of everything screened.
Pol kappa inh – blocks human DNA polymerase kappa activity; Q9UBT6; purified Pol kappa, fluorescent DNA synthesis assay, 10 min; Potency, µM (series often up to 107 µM), for inactives: at the top dose activity, negative = inhibition, most hits filed as inhibitors; 0.53% of 400,000 active; AID 588579; also: potency is read from the fitted curve at half-maximal effect; % is scaled to controls: 0 for no effect and ±100 for the full control effect
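10 nM Pol kappa preincubated 15 min at room temperature with compounds, then reaction started with substrate at 50 nM final. Fluorescence read kinetically at 0 and 10 min; buffer-only wells served as negative control.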
Pol eta inh – DNA polymerase eta (human) inhibition. recombinant Pol eta, fluorescent DNA replication assay. Potency, µM (titrated, usually from 114 µM), for inactives: at the highest dose activity change, negative = inhibition, hits mostly inhibitors. 1.2% of 390,000 active; also: potency is read from the fitted curve at half-maximal effect; % is scaled to controls: 0 for no effect and ±100 for the full control effect
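Fluorescent replication assay: 50 nM final substrate added after a 15 min room-temperature compound preincubation with 10 nM enzyme. Signal taken at 0 min and again at 10 min.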
WRN inhibitor – blocks human WRN helicase. Q14191. WRN helicase unwinding, fluorescent forked duplex, kinetic. Potency, µM (series often up to 114 µM), for the others: at the highest dose activity change, negative = inhibition, most hits filed as inhibitors. 0.46% of 360,000 active. AID 651768; also: potency is read from the fitted curve at half-maximal effect; % is scaled to controls: 0 for no effect and ±100 for the full control effect; nearly all actives have a fitted effect of over 55% in size
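WRN at 20 nM final preincubated with compound 15 min at room temperature; reaction started with 100 nM fluorophore/quencher forked duplex oligonucleotide and 2 mM ATP final. Unwinding followed kinetically by red fluorescence (ex 525, em 598 nm).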
Pol beta inh – blocks human DNA polymerase beta activity | 1.3% of 340,000 active | P06746 | Pol beta primer extension/strand displacement, fluorescence kinetic | AID 485314 | Potency, µM (series often up to 114 µM), inactives show at the highest dose activity change, negative = inhibition, hits mostly inhibitors; also: potency is read from the fitted curve at half-maximal effect; % is scaled to controls: 0 for no effect and ±100 for the full control effect
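Pol beta (10 nM) was preincubated with compound for 15 min at room temperature. The reaction was then started with 50 nM substrate and read immediately and after a further 10 min at room temperature.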
PI5P4Ka inh – inhibitors of human PI5P4K alpha. P48426. PI5P4Kalpha enzyme, ADP-Glo luminescence, 60 min; active compounds read low. max response, %. 1.2% of 330,000 active. AID 652105; active = max response of -50% or lower; inconclusive = between -30% and -50%; inactive = -30% or higher; also: value at the top dose of about 77 µM; % is scaled to controls: 0 for no effect and ±100 for the full control effect
Target sequence (P48426 whole entry, looked up): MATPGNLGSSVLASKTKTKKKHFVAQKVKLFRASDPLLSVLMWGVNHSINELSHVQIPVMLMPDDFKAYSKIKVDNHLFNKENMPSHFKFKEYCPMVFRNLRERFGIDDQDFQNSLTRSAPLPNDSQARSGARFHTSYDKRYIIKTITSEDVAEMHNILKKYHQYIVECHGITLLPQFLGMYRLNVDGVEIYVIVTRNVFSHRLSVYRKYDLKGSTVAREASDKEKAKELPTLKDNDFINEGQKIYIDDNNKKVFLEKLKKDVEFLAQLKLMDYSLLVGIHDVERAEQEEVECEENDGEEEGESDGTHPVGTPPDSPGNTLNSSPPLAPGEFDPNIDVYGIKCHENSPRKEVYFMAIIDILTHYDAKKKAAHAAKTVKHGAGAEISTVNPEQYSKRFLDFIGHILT
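Single end-point luminescence (ADP-Glo) quantified ADP from PI5P4Kalpha turnover; ATP 5 microM final, 1 h at RT, 0.1% CHAPS and 0.28 mM EGTA in HEPES pH 7.4.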
POLI inh – DNA polymerase iota (human) inhibition; Q9UNA4; Pol iota fluorescent replication assay, 10 min; Potency, µM (series often up to 115 µM), inactives show at the highest dose activity, negative = inhibition, usual class: inhibitors; 1% of 390,000 active; also: potency is read from the fitted curve at half-maximal effect
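Fluorescent replication assay read twice, at 0 min and 10 min after adding 50 nM (final) substrate. Enzyme (10 nM) and compounds were first incubated 15 min at room temperature; enzyme-free buffer wells were negative controls.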
* = called active by the depositor; ? = inconclusive; · = no result given; ! = not confirmed by another sample; [ ] = remark or other dose. Unless noted, calls follow the shape of the dose curve; as a rule, active = well fitted curve in the direction sought with a large enough effect; inconclusive = small, poorly fitted or top-dose-only effect, or another doubt; inactive = no such curve, though single readings can be large; an effect the other way counts as inactive or inconclusive.

SMILES	Pol kappa inh	Pol eta inh	WRN inhibitor	Pol beta inh	PI5P4Ka inh	POLI inh
COC(=O)[C@]12CCCCC=C1N(Cc1ccc(Cl)cc1Cl)C(=O)[C@H](CC(=O)NCc1cccc(C(F)(F)F)c1)C2	·	·	-12%	·	21	·
CCCN(CC(=O)Nc1ccccc1C)C(=O)CSc1ccccc1C	-1%	-17%	0%	·	1	5%
CN(C)S(=O)(=O)c1cccc(-n2sc3ccccc3c2=O)c1	-11%	0%	9%	40%	-91*	?
Cn1c(=O)n(-c2ccc3c(c2)OCO3)c2nc(-c3ccccc3)nc(C(N)=O)c21	-26%	?	·	6.3µM*	·	-7%
COc1ccc2nc(/C(C#N)=C\c3ccc(C(=O)O)cc3)[nH]c2c1	-19%	22µM*	?	-2%	?	57%
Cc1ccc(NCc2ccc(O)c3ncccc23)cc1	1%	-16%	-27%	3%	?	69%
Cc1ccc(S(=O)(=O)N2CCCCC2)cc1NC(=O)COC(=O)C1(C)CC1(Cl)Cl (stereo unspecified)	-10%	?	-8%	·	-3	?
O=C(CCN1CCCC1Cc1ccccc1)c1ccc2c(c1)OCCO2 (stereo unspecified)	0%	-13%	56µM*	0%	0	?
CCCCOc1ccc(-c2nc(/C=N/c3nccs3)c(O)o2)cc1	-14%	-4%	-6%	-1%	4	12%
Cc1cc(O)c2c(c1)C(=O)c1cccc(O)c1C2=O	?	·	·	-1%	·	·
Cc1nc(NC(=O)CSc2ccc(-c3nc4ccccc4[nH]3)cn2)sc1C	-17%	-17%	-6%	-11%	2	155%
O=C(CCc1ccc(O)c(O)c1)N/N=C/c1ccc2c(c1)OCO2	?	0%	0%[11.6 µM]	71µM*	-21	79µM*
CC(C)(C)c1cc(/C=C(\C#N)C(N)=S)cc(C(C)(C)C)c1O	-5%[60.1 µM]	-11%[57.1 µM]	·	-7%[57.1 µM]	·	?
COc1ccc(Br)cc1/C=N/NC(=O)c1ccc(COc2ccc3c(c2)CCC3)o1	-3%	-20%	4%	6%	6	21%
O=C(CSc1nc2ccccc2c(=O)[nH]1)Nc1ccc(C(=O)O)cc1	-21%	0%	-30%	?	-88*	59%
O=C(NCc1ccco1)C1CC2CCC1C2 (stereo unspecified)	-10%	-18%	-9%[57.1 µM]	-1%	·	89µM*
CSc1nc(=S)c2[nH]c(=S)[nH]c2[nH]1	-26%	-14%	50µM*	-1%	-87*	14µM*
COCCn1c(=O)c(-c2ccc(Cl)cc2)nc2cnc(Nc3ccccc3)nc21	0%[60.1 µM]	·	·	·	·	·
O=C(c1ccccc1)c1c(O)cc(-c2ccccc2)oc1=O	-17%	-9%	-21%	16µM*	5	-5%
CCOc1ccc(CNC(=O)c2cc3c(s2)-c2ccccc2OC3)cc1	-36%	-20%	·	32µM*	·	?
O=S(=O)(Cc1ccccc1)N1CCN(Cc2ccc3c(c2)OCO3)CC1	7%	-9%	-2%	2%	4	-9%
Oc1ccc(/C=C/c2cc(O)cc(O)c2)cc1	14µM*!	-3%[57.1 µM]	-13%	?	-7	?
CCOc1ccc(NC(=O)CN2C(=O)COc3ccc(S(=O)(=O)NC4CCCC4)cc32)cc1	-4%	-1%	·	30%	·	2%
CCCCc1c(C(=O)O)cc(OC)cc1C(=O)O	-10%	-2%	9%	4%	·	-12%
Cc1nnc(Sc2cc(C(=O)NCc3ccco3)c3ccccc3n2)s1	-12%	?	9%	22µM*	-12	?
CCOC(=O)C1CCCN(c2nc3c(S(=O)(=O)c4ccc(Br)cc4)nnn3c3ccsc23)C1 (stereo unspecified)	4%	13%	·	1%	·	4%
O=C(CSc1ncnc2sccc12)N1CCCCC1	-7%	-21%	-14%	·	-4	21%
COc1ccc(CNC(=O)C2CCN(C(=O)c3ccc(-n4ccc5ccccc54)s3)CC2)cc1	-2%	-23%	·	6%	·	14%
